# Read-outs that look alike come from different tables or passages of the source.
# Assays:
# Design in all cases: species or system human, MV4-11 + K-562 + COLO205 + SK-N-BE2 + OVCAR-8
# NUAK2 = conditions: read-out: apparent Kd, compound concentrations: 100 nM and 1000 nM (sheet 'Samples'), n = 1
# TAOK3 = conditions: read-out: apparent Kd, compound concentrations: 100 nM and 1000 nM (sheet 'Samples'), n = 1
# AXL = conditions: read-out: apparent Kd, n = 1
# RAB5C = conditions: read-out: apparent Kd; compound concentrations:100 nM and 1000 nM (sheet 'Samples'); n = 1
# MET = conditions: read-out: apparent Kd, n = 1
# TP53RK = conditions: read-out: apparent Kd, n = 1
# ATR = conditions: read-out: apparent Kd, n = 1
# MCM5 = conditions: read-out: apparent Kd; compound concentrations:100 nM and 1000 nM (sheet 'Samples'); n = 1
# PRKCA = conditions: read-out: apparent Kd, n = 1
# PRKCQ = conditions: read-out: apparent Kd, compound concentrations: 100 nM and 1000 nM (sheet 'Samples'), n = 1
# CHEK1 = conditions: read-out: apparent Kd, n = 1
# PIM1 = conditions: read-out: apparent Kd, compound concentrations: 100 nM and 1000 nM (sheet 'Samples'), n = 1
# SPR = conditions: read-out: apparent Kd, compound concentrations: 100 nM and 1000 nM (sheet 'Samples'), n = 1
# STK11 = conditions: read-out: apparent Kd, n = 1
# FECH = conditions: read-out: apparent Kd, n = 1
# MST1R = conditions: read-out: apparent Kd, n = 1
# CSNK1E = conditions: read-out: apparent Kd; compound concentrations:100 nM and 1000 nM (sheet 'Samples'); n = 1
# CDC7 = conditions: read-out: apparent Kd, n = 1
# MAPK1 = conditions: read-out: apparent Kd, n = 1
# AIFM1 = conditions: read-out: apparent Kd, n = 1
# [1] = compound concentrations:100 nM and 1000 nM (sheet 'Samples')
structure (smiles),measurement,setting,value
CN1C(=O)c2ccccc2N(C)c2nc(Nc3cnn(C4CCNCC4)c3)ncc21 [XMD-17-51],potency estimated from few doses,NUAK2; CATDS: 1.40993766530741E-2,1.63 µM
same,potency estimated from few doses,TAOK3; CATDS: 4.0612086764621601E-2,0.0783 µM
CCn1cc(-c2ccnc3[nH]c(-c4cccc(CN(C)C)c4)cc23)c(-c2ccc(NC(=O)N(C)C)cc2)n1 [GSK1070916],potency estimated from few doses,AXL; [1],0.891 µM
same,potency estimated from few doses,RAB5C,1.43 µM
CS(=O)(=O)Cc1ccc(Nc2nccc(-c3c(-c4cccc(NC(=O)C5CCCCC5)c4)nn4ncccc34)n2)cc1 [GSK350559A],potency estimated from few doses,MET; [1],1.78 µM
CCc1nc(-c2cccc(N(C)S(=O)(=O)c3ccccc3)c2)c(-c2ccnc(Nc3ccc(N4CCN(C(C)=O)CC4)nc3)n2)s1 [GSK1645895A],potency estimated from few doses,"TP53RK; compound concentrations: 100 nM and 1000 nM (sheet 'Samples'), CATDS: 0.13765543946778",1.94 µM
Cc1cccc(-c2cc(-c3c[nH]nc3-c3ccccn3)ccn2)c1 [GW679395X],potency estimated from few doses,ATR; [1],0.784 µM
same,potency estimated from few doses,MCM5,2.22 µM
Cn1cc(C2=C(c3cn(CCCO)c4ccccc34)C(=O)NC2=O)c2ccccc21 [RO0317377-000],potency estimated from few doses,"PRKCA; compound concentrations: 100 nM and 1000 nM (sheet 'Samples'), CATDS: 0.117489729482602",1.24 µM
same,potency estimated from few doses,PRKCQ; CATDS: 9.7872401763747702E-2,2.02 µM
COc1ccc(Nc2nccc(N3CCC(NC(=O)Nc4ccc5c(c4)OCO5)C3)n2)cc1 (stereo not shown) [GSK1379745A],potency estimated from few doses,"CHEK1; compound concentrations: 100 nM and 1000 nM (sheet 'Samples'), CATDS: 3.4900444296342099E-2",2.07 µM
same,potency estimated from few doses,PIM1; CATDS: 4.3475641275587597E-2,1.26 µM
Cc1ccc(O)cc1Nc1ccnc2cc(-c3ccccn3)ccc12.Cl [GW440139A],potency estimated from few doses,SPR; CATDS: 2.8512814896169001E-2,0.683 µM
NC(=O)c1cccc(Nc2nccc(Nc3cccc4[nH]ncc34)n2)c1 [GW782612X],potency estimated from few doses,"STK11; compound concentrations: 100 nM and 1000 nM (sheet 'Samples'), CATDS: 6.0653418391634698E-2",0.342 µM
COc1cc(Nc2ccnc3cc(-c4ccncc4)ccc23)cc(OC)c1OC.Cl [GW494610A],potency estimated from few doses,"FECH; compound concentrations: 100 nM and 1000 nM (sheet 'Samples'), CATDS: 2.4367792327904599E-2",1.07 µM
same,potency estimated from few doses,"MST1R; compound concentrations: 100 nM and 1000 nM (sheet 'Samples'), CATDS: 2.33652063903033E-2",1.28 µM
O=C1N=C(NCc2cccs2)SC1Cc1ccc2ncccc2c1 (stereo not shown) [RO4629078-000],potency estimated from few doses,"AXL; compound concentrations: 100 nM and 1000 nM (sheet 'Samples'), CATDS: 8.9637378169906395E-3",0.899 µM
same,potency estimated from few doses,"CHEK1; compound concentrations: 100 nM and 1000 nM (sheet 'Samples'), CATDS: 9.1517924527920996E-3",0.847 µM
same,potency estimated from few doses,NUAK2; CATDS: 9.28769092053984E-3,0.813 µM
same,potency estimated from few doses,PRKCQ; CATDS: 4.8799216922885302E-2,0.0521 µM
O=C1N=C(NCCc2cccc(Cl)c2)S/C1=C\c1ccc2ncccc2c1 [RO4509201-000],potency estimated from few doses,"FECH; compound concentrations: 100 nM and 1000 nM (sheet 'Samples'), CATDS: 5.2952837559238602E-2",2.08 µM
CC(C)c1nc(-c2cccc(NS(=O)(=O)c3ccccc3)c2)c(-c2ccnc(Nc3ccc4c(c3)CN(C)CC4)n2)s1 [GSK1649598A],potency estimated from few doses,TAOK3; CATDS: 1.6812822211495999E-2,0.6 µM
Cc1cccc(Nc2nc(NCCN)ncc2C(N)=O)c1 [GSK1292139B],potency estimated from few doses,"PRKCA; compound concentrations: 100 nM and 1000 nM (sheet 'Samples'), CATDS: 7.8456539991917998E-2",1.1 µM
CS(=O)(=O)CCNCc1ccc(-c2ccc3ncnc(Nc4ccc(OCc5cccc(F)c5)c(C(F)(F)F)c4)c3c2)o1 [GW576484X],potency estimated from few doses,"MST1R; compound concentrations: 100 nM and 1000 nM (sheet 'Samples'), CATDS: 4.8936571303095901E-2",2.07 µM
O=S(=O)(CCOCc1ccc(-c2ccc3ncnc(Nc4ccc(OCc5cccc(F)c5)c(Cl)c4)c3c2)o1)c1ccccc1 [GW615311X],potency estimated from few doses,PIM1; CATDS: 3.06146278904708E-2,1.12 µM
CN1CCc2ccc(Nc3nccc(-c4c(-c5cccc(NC(=O)c6c(F)cccc6F)c5)nc5ccccn45)n3)cc2C1.Cl [GSK1010829B],potency estimated from few doses,TAOK3; CATDS: 3.3504953987682898E-2,1.49 µM
Cn1cc(-c2cnc(N)c3c(-c4ccc5c(c4)CCN5C(=O)Cc4ccccc4)csc23)cn1 [GSK2593074A],potency estimated from few doses,MCM5,1.53 µM
COc1cc2ncn(-c3cc(OCc4ccncc4)c(C(N)=O)s3)c2cc1OC [GSK336313A],potency estimated from few doses,FECH; [1],2.25 µM
Fc1ccc(-c2c(-c3ccncc3)[nH]c3nccnc23)cc1 [RO1155697-000],potency estimated from few doses,CSNK1E,0.0528 µM
COc1cc2ncn(-c3cc(OCc4cccs4)c(C(N)=O)s3)c2cc1OC [GSK312948A],potency estimated from few doses,RAB5C,1.45 µM
Nc1nc(N)c2nc(-c3ccccc3)[nH]c2n1 [SKF-12778],potency estimated from few doses,ATR; [1],0.52 µM
same,potency estimated from few doses,MCM5,2.16 µM
same,potency estimated from few doses,STK11; [1],1.74 µM
N#Cc1cccc(Nc2nccc(-c3cnn4ncccc34)n2)c1 [GW778894X],potency estimated from few doses,CDC7; [1],1.24 µM
same,potency estimated from few doses,CSNK1E,0.314 µM
same,potency estimated from few doses,PRKCA; [1],1.18 µM
CNc1nccc(-c2c(-c3ccc(F)cc3)ncn2C2CCN(C)CC2)n1 [SB-222903],potency estimated from few doses,CSNK1E,0.0416 µM
CNC(=O)c1ccccc1Nc1nc(Nc2cccc(CS(C)(=O)=O)c2)ncc1C.O=CO [GSK1520489A],potency estimated from few doses,"AXL; compound concentrations: 100 nM and 1000 nM (sheet 'Samples'), CATDS: 1.37984345324301E-2",0.374 µM
same,potency estimated from few doses,"MET; compound concentrations: 100 nM and 1000 nM (sheet 'Samples'), CATDS: 7.7828561887260297E-2",0.0122 µM
same,potency estimated from few doses,NUAK2; CATDS: 9.7596009365087198E-3,1.5 µM
same,potency estimated from few doses,SPR; CATDS: 1.1311991214782401E-2,0.749 µM
COc1cc(/C=N/Nc2ncnc3[nH]ncc23)ccc1O [GW578748X],potency estimated from few doses,CHEK1; [1],0.592 µM
COc1cccc(-c2c[nH]c3c(N/N=C/c4ccncc4)ncnc23)c1 [GW814408X],potency estimated from few doses,STK11; [1],1.9 µM
CS(=O)(=O)c1ccc(-c2cnc(N)c(C(=O)Nc3ccccc3)n2)cc1 [VE-821],potency estimated from few doses,"ATR; compound concentrations: 100 nM and 1000 nM (sheet 'Samples'), CATDS: 0.19985195991101001",0.648 µM
CC(=O)c1c(-c2ccncc2)[nH]c(-c2ccncc2)c1C [GW493036X],potency estimated from few doses,RAB5C,1.6 µM
CN1CCN(Cc2ccc(NC(=O)Nc3ccc(N(C)c4ccnc(Nc5ccc(CS(C)(=O)=O)cc5)n4)cc3)cc2)CC1.Cl [GW827654A],potency estimated from few doses,"MET; compound concentrations: 100 nM and 1000 nM (sheet 'Samples'), CATDS: 3.7030406739302302E-2",1.38 µM
Cl.Oc1ccc2ncnc(Nc3ccc(OCc4ccccc4)cc3)c2c1 [GI262866A],potency estimated from few doses,MAPK1; [1],0.617 µM
Cn1cc(C2=C(c3cccc([N+](=O)[O-])c3)C(=O)NC2=O)c2ccccc21 [RO0317474-000],potency estimated from few doses,"CDC7; compound concentrations: 100 nM and 1000 nM (sheet 'Samples'), CATDS: 0.13743963750211899",1.67 µM
COc1cc(N2CCN(C(C)C)CC2)ccc1Nc1nc(Nc2cccc(F)c2C(=O)O)c2cc[nH]c2n1 [GSK1819799A],potency estimated from few doses,PIM1; CATDS: 4.9008652633002601E-2,1.33 µM
same,potency estimated from few doses,SPR; CATDS: 4.2652137830011101E-2,2 µM
NC(=O)c1cccnc1COc1cc(-c2ccc(N3CCOCC3)nc2)cc2ncccc12 [BI01125081],potency estimated from few doses,MST1R; [1],1.12 µM
CC(=O)Nc1ccc2c(C3=C(c4cn(C)c5ccccc45)C(=O)NC3=O)cn(C)c2c1 [RO0317596-000],potency estimated from few doses,"MAPK1; compound concentrations: 100 nM and 1000 nM (sheet 'Samples'), CATDS: 0.12847476759448101",1.1 µM
COc1cc(F)c(F)c(F)c1C(=O)c1cnc(NC2CCN(S(C)(=O)=O)CC2)nc1N [RO4600703-000],potency estimated from few doses,AIFM1; [1],0.939 µM
same,potency estimated from few doses,MAPK1; [1],1.58 µM
COc1ccc(Nc2nccc(N3CCC(NC(=O)Nc4cccc(OC)c4)C3)n2)cc1 (stereo not shown) [GSK1379742A],potency estimated from few doses,"TP53RK; compound concentrations: 100 nM and 1000 nM (sheet 'Samples'), CATDS: 0.10793216189185099",2.27 µM
Nc1c(C(=O)c2ccccc2)cnn1-c1ccc(F)cc1 [RO1151246-000],potency estimated from few doses,TP53RK; [1],1.85 µM
Cc1ccc(C(=O)NC2CC2)cc1-c1ccc2[nH]ncc2c1 [GW820759X],potency estimated from few doses,"AIFM1; compound concentrations: 100 nM and 1000 nM (sheet 'Samples'), CATDS: 0.35268476986263803",1.04 µM
COc1ccc(C2=C(c3cn(C)c4ccccc34)C(=O)NC2=O)cc1OC [RO3206363-000],potency estimated from few doses,PRKCQ; CATDS: 0.114661548989235,0.0828 µM
Cl.Fc1cccc(COc2ccc(Nc3ncnc4cc(-c5ccc[nH]5)sc34)cc2Cl)c1 [GW693881A],potency estimated from few doses,"AIFM1; compound concentrations: 100 nM and 1000 nM (sheet 'Samples'), CATDS: 0.160865216132973",1.35 µM
Fc1ccc(-c2ncn(C3CCNCC3)c2-c2ccnc(Oc3ccc4c(c3)OCO4)n2)cc1 [SB-250715],potency estimated from few doses,CSNK1E,0.811 µM
Cc1[nH]nc2c1N=C(c1ccccc1Cl)c1cc([N+](=O)[O-])ccc1N2 [RO0274406-000],potency estimated from few doses,"MAPK1; compound concentrations: 100 nM and 1000 nM (sheet 'Samples'), CATDS: 7.1630348262951699E-2",1.23 µM
Cn1cc(C2=C(c3cn(CCCCCO)c4ccccc34)C(=O)NC2=O)c2ccccc21 [RO0318053-000],potency estimated from few doses,"CDC7; compound concentrations: 100 nM and 1000 nM (sheet 'Samples'), CATDS: 8.0152233997933905E-2",1.89 µM
COc1cccc(C2=C(c3cn(C)c4c(C)cccc34)C(=O)NC2=O)c1 [RO3301012-000],potency estimated from few doses,"CDC7; compound concentrations: 100 nM and 1000 nM (sheet 'Samples'), CATDS: 0.10055770090402801",1.8 µM
CCCCCNC(=O)[C@@H]1CCCN2C(=O)CC[C@H](NC(=O)[C@H](Cc3ccc(OP(=O)(O)O)cc3)NC(C)=O)C(=O)N12 [RO0324694-000],potency estimated from few doses,AIFM1; [1],1.67 µM

# — PMC11062922 (Nature Chemical Biology, 2023)
